An excerpt weighted towards active compounds, which were near 3.4% of everything screened.
LYP inh 2: PTPN22 phosphatase inhibitors, primary screen, biochemical, DiFMUP fluorescence, 2 µM; Tyrosine-protein phosphatase non-receptor type 22 (Homo sapiens), Q9Y2R2; recombinant LYP catalytic domain; inhibition, % at 2 µM; 0.21% of 96,000 active;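 active = inhibition at 2 µM at or above a set limit, the screen mean plus 3 SD, cut at about 24% in these data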;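 also: 0% = DMSO with enzyme and 100% = enzyme fully blocked by orthovanadate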
PTPN22 act: LYP phosphatase activators, primary screen, biochemical, DiFMUP fluorescence, 2 µM | AID 697, 2007 | 0.11% of 96,000 active | recombinant LYP; 0 = plate median, 100 = signal doubled | Tyrosine-protein phosphatase non-receptor type 22 (Homo sapiens), Q9Y2R2 | activation, % at 2 µM;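 active = activation at 2 µM above a set limit, the mean plus 5 SD, cut at about 37% in these data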
ERb SRC1 inh: inhibitors of ERβ-SRC1 coactivator interaction, primary screen, biochemical, TR-FRET, ERβ LBD, SRC-1 peptide | Estrogen receptor beta (Homo sapiens), Q92731 | TR-FRET ER-beta LBD / SRC1-Cy5 peptide binding; receptor agonist-loaded with 1 µM estradiol | inhibition, % at 25.6 µM | 1.3% of 86,000 active;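 active = compounds whose percent inhibition of the receptor-coactivator binding signal exceeds about 50% in the single-dose screen, limit read from the data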;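 also: 0% = receptor plus peptide wells without compound and 100% = peptide-only wells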
ERa SRC1 pot: enhancers of ERα–SRC-1 coactivator binding, primary screen, biochemical, TR-FRET, ERα LBD, low estradiol | Estrogen receptor (Homo sapiens), P03372 | TR-FRET ERalpha-LBD/SRC-Cy5 coactivator binding, 2 h; 100 = basal binding, no effect | coactivator binding (% of control), % at 25.6 µM | 1.3% of 86,000 active | AID 639, 2007; in the data active = activity above about 200%;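 also: binding measured in presence of low estradiol as agonist stimulus; 0% = peptide alone without receptor and 100% = receptor with peptide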
Target sequence (P03372 whole entry, looked up, the tested form may be a part): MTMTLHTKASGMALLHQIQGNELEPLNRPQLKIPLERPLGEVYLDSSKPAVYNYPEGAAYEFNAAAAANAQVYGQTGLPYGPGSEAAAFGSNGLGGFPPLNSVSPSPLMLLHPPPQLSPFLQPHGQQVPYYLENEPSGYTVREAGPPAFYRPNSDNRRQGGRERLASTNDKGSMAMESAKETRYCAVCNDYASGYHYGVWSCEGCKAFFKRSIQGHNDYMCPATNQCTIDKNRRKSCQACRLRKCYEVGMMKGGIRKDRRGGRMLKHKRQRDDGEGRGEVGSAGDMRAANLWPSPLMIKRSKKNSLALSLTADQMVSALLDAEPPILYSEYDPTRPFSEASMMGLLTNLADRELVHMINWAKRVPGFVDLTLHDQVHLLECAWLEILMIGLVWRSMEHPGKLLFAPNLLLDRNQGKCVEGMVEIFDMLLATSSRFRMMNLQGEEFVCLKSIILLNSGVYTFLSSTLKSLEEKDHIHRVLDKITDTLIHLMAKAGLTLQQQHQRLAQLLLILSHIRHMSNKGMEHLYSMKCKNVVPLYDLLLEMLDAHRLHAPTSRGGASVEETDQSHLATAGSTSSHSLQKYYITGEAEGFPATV
FAK blocker: FAK kinase inhibitors, primary screen, biochemical | Focal adhesion kinase 1 (Homo sapiens), Q05397 | AID 727, 2007 | inhibition, %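 (tested at 7 µM)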 | 0.84% of 97,000 active | biochemical FAK kinase activity assay;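 also: 0% = DMSO and 100% = reference compound high control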
ERa coact inh: ERα–SRC-1 coactivator interaction inhibitors, primary screen, biochemical, TR-FRET, ERα LBD, estradiol-bound | Estrogen receptor (Homo sapiens), P03372 | TR-FRET ER-alpha LBD / SRC-1 peptide | inhibition, % at 25.6 µM | 1.7% of 86,000 active | AID 629, 2007; in the data active = inhibition above about 50%;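 also: 0% = receptor plus peptide control and 100% = peptide only without receptor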
FAK inh conf: FAK kinase inhibitors, retest, confirmation, biochemical. shares compounds with FAK blocker. FAK kinase biochemical inhibition assay. inhibition, % at 7 µM. 28% of 750 active. AID 794, 2007
The depositor's hits bear a star; . = no result shown; [ ] = dose if it differs, or a comment. Rule as the data show it, unless noted: active = inhibition above about 19%; inactive = the rest.

SMILES | LYP inh 2 | PTPN22 act | ERb SRC1 inh | ERa SRC1 pot | FAK blocker | ERa coact inh | FAK inh conf
Cc1cc2nnc(SC(C)C#N)n2c2ccccc12 (configuration not stated) | 2.4 | -4.4 | . | . | 35.1* | . | 13.9
COc1cccc(NC(=O)Cn2cnc3sc(C)c(S(=O)(=O)N4CCCCC4)c3c2=O)c1 | -1.0 | 1.9 | 1.4 | 115.8 | -0.4 | 6.1 | .
CSc1nc(NCc2ccco2)c2sc3nc(C(C)C)c4c(c3c2n1)CC(C)(C)OC4 | -13.3 | 12.5 | . | . | 1.3 | . | .
O=C(O)c1ccccc1OCCOCCOc1ccccc1C(=O)O | -3.5 | 4.1 | -3.4 | 114.1 | 38.4* | -1.4 | 33.6*
O=C(c1ccco1)[C@@H]1[C@@H]2C(=O)N(c3ccc(Br)cc3)C(=O)[C@@H]2C2c3ccccc3C=CN21 (some centres not stated) | -1.7 | 1.3 | 39.4 | 106.5 | 19.2* | 35.9 | 4.2
